This is a sample that favours compounds with a hit; in the whole collection about 3.3% have one here.
NS1 inh = qHTS Assay for Inhibitors of Influenza NS1 Protein Function | Potency, µM (series often up to 46.1 µM), without a hit: top-dose activity, positive = more growth | AID 2326, 2010 | 270,000 compounds, 0.4% hits; calls by dose curve; further: actives are rising curves; nearly all actives have a fitted effect of over 50% in size
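Growth recovery, yeast-based: influenza A NS1 expressed in S. cerevisiae causes slow growth, and suppressors are detected by OD600. The parent strain without NS1 is used as positive control.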
LmPK inh = qHTS Assay for Inhibitors of Leishmania Mexicana Pyruvate Kinase (LmPK). 290,000 compounds, 0.37% hits. Potency, µM (top dose mostly 57.5 µM), inactives show at the highest dose activity change, negative = inhibition, most hits filed as inhibitors. purified LmPK, Kinase-Glo ATP luminescence, 1 h. AID 1721, 2009. Q27686; further: on the % scale 0 is the no-effect control and ±100 the full control effect
Target sequence (Q27686 whole entry, looked up): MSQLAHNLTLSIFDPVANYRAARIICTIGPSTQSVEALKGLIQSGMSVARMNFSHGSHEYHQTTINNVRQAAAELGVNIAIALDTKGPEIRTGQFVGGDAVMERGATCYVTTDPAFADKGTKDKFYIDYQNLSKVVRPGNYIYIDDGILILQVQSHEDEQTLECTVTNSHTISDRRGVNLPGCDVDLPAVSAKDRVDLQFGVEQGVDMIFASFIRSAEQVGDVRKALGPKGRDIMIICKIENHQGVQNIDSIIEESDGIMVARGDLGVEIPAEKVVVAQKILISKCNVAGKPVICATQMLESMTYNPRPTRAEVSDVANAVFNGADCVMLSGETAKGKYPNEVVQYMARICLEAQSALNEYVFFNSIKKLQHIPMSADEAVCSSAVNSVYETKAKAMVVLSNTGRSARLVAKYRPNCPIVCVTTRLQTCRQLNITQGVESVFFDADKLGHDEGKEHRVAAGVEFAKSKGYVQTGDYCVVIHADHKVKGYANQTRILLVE
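Screened at intermediate enzyme activity to detect both inhibitors and activators: LmPK at 0.1 nM, with a 0.5 nM enzyme column as activation reference. PEP 0.5 mM, ADP 0.1 mM; ATP detected by luminescence after 1 h.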
SARS PLpro yeast = qHTS of Yeast-based Assay for SARS-CoV PLP; S. cerevisiae expressing SARS-CoV PLpro, growth rescue; Potency, µM (series often up to 32.9 µM), for inactives: at the top dose activity, positive = growth rescue, usual class: activators; 330,000 compounds, 0.19% hits; calls by dose curve; further: 0% is about no effect; nearly all actives have a fitted effect of over 55% in size
RE007 growth inh = qHTS Assay for Inhibitors of the HIV-1 protein Vpr; S. pombe RE007 Vpr strain, BacTiter-Glo ATP luminescence, 24 h; Potency, µM (doses to about 92.2 µM), without a hit: at the highest dose activity change, negative = less growth, actives largely listed as inhibitors; 360,000 compounds, 0.21% hits; AID 651644, 2012; active means well fitted falling curve with a large enough effect; inconclusive means small, poorly fitted or top-dose-only effect; inactive means no such curve, though single readings can be large or run the other way; further: on the % scale 0 is the no-effect control and ±100 the full control effect; nearly all actives have a fitted effect of over 50% in size
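Fission yeast strain RE007, carrying one chromosomally integrated HIV-1 vpr copy, was seeded at OD 0.01 in PMG+AL medium with 23 nL pinned compound. After 24 h at 30 °C and 99% humidity, viability was read by BacTiter-Glo luminescence.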
Sm TGR inh = qHTS Assay for the Inhibitors of Schistosoma Mansoni Peroxiredoxins. purified TGR, DTNB reduction, TNB absorbance 405 nm. Potency, µM (doses to about 114 µM), inactives show at the top dose activity change, negative = inhibition, actives largely listed as inhibitors. 360,000 compounds, 3% hits. AID 485364, 2010; further: on the % scale 0 is the no-effect control and ±100 the full control effect; nearly all actives have a fitted effect of over 60% in size
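Kinetic colorimetric format: TGR-catalysed, NADPH-driven DTNB reduction monitored via TNB absorbance. Enzyme dispensed at 20 nM; compound exposure 15 min at room temperature before reaction start.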
Tb PYK inh = qHTS of Trypanosoma Brucei Inhibitors. pyruvate kinase (Trypanosoma brucei), Q57TT1. TbPYK enzyme, Kinase-Glo Plus ATP luminescence, 45 min. Potency, µM (top dose mostly 76.8 µM), for inactives: at the top dose activity, negative = inhibition, hits mostly inhibitors. 410,000 compounds, 0.12% hits. AID 624173, 2012; further: on the % scale 0 is the no-effect control and ±100 the full control effect; nearly all actives have a fitted effect of over 50% in size
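Enzyme and substrate buffer are dispensed first and compound is pin-transferred. ADP at 130 uM final then starts the reaction, which runs 45 min at room temperature. Detection reagent is added for 10 min before luminescence is imaged.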
Starred values were filed as active, the others as inactive; ? = inconclusive; nt = no result given; [ ] = remark or other dose. Unless noted, the call rests on the fitted dose curve; in most records, active means well fitted curve in the direction sought with a large enough effect; inconclusive means small, poorly fitted or top-dose-only effect, or another doubt; inactive means no such curve, though single readings can be large; an effect the other way counts as inactive or inconclusive. Potency means the concentration at half of the fitted maximal effect.

SMILES	NS1 inh	LmPK inh	SARS PLpro yeast	RE007 growth inh	Sm TGR inh	Tb PYK inh
O=C(CCS(=O)(=O)c1ccccc1)N(Cc1cccnc1)c1nc2ccc(F)cc2s1	nt	nt	nt	nt	0.89µM*	4%
Nc1ccc2nc(-c3cc(Cl)c(N)c(Cl)c3)[nH]c2c1	?	16µM*	-5%	1%	-1%	-4%
COc1ccc(/C=C2\SC(=S)N(C(Cc3ccccc3)C(=O)O)C2=O)cc1 (stereo unspecified)	-2%	5%	-6%	11%	7%	-3%
Cn1c(=O)oc2cc(S(=O)(=O)Nc3ccccc3)ccc21	0%	7%	0%	5%	8%	0%
Cc1cccc2nc(CSCc3ccco3)cn12	-4%	-18%	2%	-7%	28µM*	6%
CS(=O)(=O)Nc1cccc(C2=NN(C(=O)c3ccco3)C(c3ccco3)C2)c1 (stereo unspecified)	-17%	1%	-3%	18%	-34%	3%
S=c1[nH]nc(-c2ccccc2)n1C1C=CCCC1 (stereo unspecified)	-42%	2.5µM*	25%	5%	0%[11.4 µM]	8.9µM*
C/C=C\C(=O)Nc1cccc(C2=NOC3(C2)C[C@@H](C(N)=O)N(C(=O)C2(C)CC2)C3)c1 (stereo partly specified)	5%	1%	1%	-1%	-1%	1%
O=C1NCCN2CCCC12 (stereo unspecified)	-1%	-2%	0%	0%	25µM*	-1%
COc1ccc(-c2nc(C)c(CCNS(=O)(=O)c3cc(C)c(C)cc3C)s2)cc1	nt	nt	nt	nt	0%	-3%
CC(=O)N(Cc1cccnc1)c1nc2ccc(F)cc2s1	nt	nt	nt	nt	6%	-3%
Cc1cc(-c2ccc(S(=O)(=O)Nc3ccc(Br)c(C)c3)s2)on1	nt	nt	nt	nt	-4%	-10%[15.4 µM]
CCn1c(C(=O)NCc2ccc(C)cc2)cc2sc(Cl)cc21	nt	nt	nt	nt	10%	-3%
CCCC(=O)OCCNc1cc(Sc2nccn2C)c2nonc2c1[N+](=O)[O-]	-18%	-1%	?	-6%	0.4µM*	24%
CC(=O)Nc1ccc(N/C=C/C(=O)c2ccccc2)cc1	-4%	-8%	0%	?	2%	2%
CCOc1cc(/C=N/N=C2/NC(=O)C(CC(=O)O)S2)ccc1OCc1ccc(Cl)cc1 (stereo unspecified)	nt	13µM*	-3%	2%	9%	?
COc1ccc(/C=N/NC(=O)CNC(=O)/C=C/c2ccco2)cc1OC	11%	0%	-4%	6%	25µM*	-18%
CCOc1ccc(C2SCC(=O)Nc3c2c(=O)[nH]n3C2CCCCCC2)cc1 (stereo unspecified)	-6%	-1%	0%	5%	-26%	-10%
O=[N+]([O-])c1ccc(CSCc2ccc(Cl)cc2)cc1	-9%	nt	nt	nt	nt	nt
O=[N+]([O-])c1ccc(C2Oc3ccccc3C3CC(c4ccccc4)=NN32)s1 (stereo unspecified)	-31%	-2%	-94%	nt	40µM*	nt
CCOc1ccc(C(=O)NC2CC(=O)N(c3ccc(C)cc3)C2)cc1OCC (stereo unspecified)	nt	nt	nt	nt	-3%	1%
COc1cc([C@@H]2Oc3cc(C4Oc5cc(O)cc(O)c5C(=O)[C@H]4O)ccc3O[C@H]2CO)ccc1O (stereo partly specified)	nt	nt	nt	18%	45µM*	4%
CS(=O)(=O)c1ccc(C(=O)C2C(=O)CCCC2=O)c([N+](=O)[O-])c1	nt	nt	nt	nt	nt	-8%[157 µM]
CC1=NN(c2ccccc2)C(=O)[C@@H]1N=Nc1ccc(S(N)(=O)=O)cc1	-3%	nt	nt	nt	nt	nt
O=C1NC(=Nc2ccccc2)/C(=C/c2ccco2)S1	4%	2%	-8%	-3%	50µM*	1%
SMILES	NS1 inh	LmPK inh	SARS PLpro yeast	RE007 growth inh	Sm TGR inh	Tb PYK inh
COc1ccc(C(=O)O)cc1NC(=S)NC(=O)c1ccc(-c2ccc(Cl)cc2)o1	nt	0%	1%	3%	28µM*	1%
Cc1nc2c(-c3ccccc3)c(C)nn2c(C)c1CCC(=O)NCc1ccc(F)cc1	nt	nt	nt	nt	6%	-5%
CC(=O)Nc1nonc1-c1nnc(SCc2ccccc2Cl)n1C	nt	nt	nt	nt	1%	0%
N/C(=N\OC(=O)c1ccccc1Cl)c1ccc(Cl)cc1	-19%	-16%	-29%	?	6%	6%
COc1ccc2c(c1)SCCC2=O	-10%	9%	6%	1%	-3%	-7%
Cc1cccc(C(=O)NCc2ccco2)c1	16%	6%	5%	10%	45µM*	-4%
O=c1c2ccccc2sn1-c1ccc(Cl)cc1	nt	nt	nt	8.9µM*	nt	32µM*
CC(NC(=O)/C=C/c1ccco1)c1nc2ccccc2n1Cc1cccc(Cl)c1 (stereo unspecified)	12%	2%	-4%	0%	14µM*	-13%
CC(=NCc1ccco1)c1c(C)[nH]n(-c2nc3ccccc3s2)c1=O	5%	-3%	1%	?	-20%	-5%
CCOc1cc(-c2nc(-c3ccc(-c4ccc(C)cc4)nc3OC)no2)cc(OCC)c1OCC	nt	nt	nt	nt	2%	1%
N#Cc1c(NC(=O)CS(=O)(=O)c2ccc(Cl)cc2)sc2c1CCCCC2	nt	nt	nt	nt	-15%	3%[15.4 µM]
Cc1cccc(NC(=O)CCC(=O)OCC(=O)c2ccc(Oc3ccc([N+](=O)[O-])cc3)cc2)c1	-10%	1%	-35%	-5%	40µM*	-8%
Cc1ccc(NC2(c3ccccc3)C(=O)c3ccccc3C2=O)cc1F	nt	nt	nt	nt	6%	-3%
COc1cccc(CNC(=O)CSc2ccc(-c3ccccn3)nn2)c1	nt	-2%	26%	2%	-9%	6%
COc1ccc(NC(=O)C(=O)c2cc(C)n(-c3ccc(C)cc3)c2C)cc1Cl	nt	nt	nt	nt	-6%	2%
O=C(O)C(Cc1ccccc1)N1C(=O)/C(=C/C=C/c2ccco2)SC1=S (stereo unspecified)	12%	-6%	-2%	-9%	6.3µM*	-25%
CC(=O)c1ccc(NC(=O)CSc2nc(-c3ccccc3C)nc3c2c(=O)n(C)c(=O)n3C)cc1	nt	nt	nt	nt	50µM*	4%
CCOCCSc1nc2c(c(-c3cccs3)c1C#N)CC/C2=C/c1cccs1	?	0%	-3%	-12%	45µM*	-3%
CCc1ccccc1NC(=O)CN(c1cc(C(F)(F)F)ccc1Cl)S(=O)(=O)c1ccccc1	nt	nt	nt	nt	-6%	1%
Cc1cccc(C(=O)NCC(c2ccc3c(c2)OCO3)N2CCOCC2)c1 (stereo unspecified)	nt	nt	nt	nt	25µM*	0%
Oc1c(Br)c(Br)c(Br)c(Br)c1Br	nt	nt	1%	?	3.5µM*	-11%
